About 83,000 compounds went through this panel and 20% of them were active in at least one assay; those are over-represented in the sample as a whole.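 In brief: 96-well plates, 48 h treatment, single concentration, percent growth endpoint.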 Active and inactive are the calls of the source. Rule for the calls: active = growth percent below 10; inactive = the rest.
Legend:
Experiment in all cases: NCI-60 one-dose screen, 48 h (100 = growth as untreated, 0 = no growth, -100 = all killed)
Conditions in all cases: 10 µM unless noted
[1] = system: NCI-H23 lung
[2] = system: NCI-H226 lung
[3] = system: NCI-H322M lung
[4] = system: HOP-62 NSCLC
[5] = system: NCI-H460 lung
[6] = system: NCI-H522 lung
[7] = system: A549/ATCC NSCLC
[8] = system: 786-0 renal
[9] = system: COLO 205 colon
[10] = system: HOP-92 NSCLC

Measured: growth

CCN(CC)c1ccc(N=O)cc1
inactive: [1] 81.7% | [2] 101% | [3] 87.7% | [4] 91.8% | [5] 58.9% | [7] 59.7% | [8] 91.8% | [9] 13.9%
active: [6] -80.9%

Cc1c(C(=O)/C=C/c2csc3ccccc23)[n+](=O)c2ccccc2n1[O-]
active: [6] 6.66%
inactive: [1] 44.4% | [2] 78.1% | [3] 81.8% | [4] 98.7% | [5] 66.6% | [7] 61.7% | [8] 88.3% | [9] 73.4%

CCOC(=O)C1CCNC(=O)C1=O (stereo not given)
inactive: [1] 107% | [2] 97% | [3] 144% | [4] 112% | [5] 113% | [6] 116% | [8] 98% | [9] 114%

CC(=O)Nc1ccc(S(=O)(=O)n2ccc(-c3ccc4c(c3)CCC(C)(C)O4)n2)cc1
inactive: [1] 56.6% | [2] 52.4% | [3] 89% | [4] 94.4% | [5] 41.4% | [6] 54% | [7] 57.8% | [8] 79.8% | [9] 88.8%

C=C[C@@H]1C[C@@H]2Cc3ccccc3N1O2
inactive: [1] 98.9% | [2] 109% | [3] 112% | [4] 96.6% | [5] 107% | [6] 120% | [7] 96.3% | [8] 104% | [9] 116%

O=c1cc/c(=N\Nc2ccccc2)c(=O)/c1=N/Nc1ccccc1
inactive: [1] 93.9% | [2] 108% | [3] 93.7% | [4] 84.8% | [5] 95.7% | [6] 110% | [7] 123% | [8] 112% | [9] 137%

CC(O)CN1CCCCC1 (stereo not given)
inactive: [1] 100% | [2] 106% | [3] 111% | [4] 122% | [5] 104% | [6] 88.8% | [7] 105% | [8] 105% | [9] 111%

O=[N+]([O-])c1cccc(-c2nc3sccn3c2-c2ccnc(NCCCNS(=O)(=O)c3ccc(Cl)cc3)n2)c1
inactive: [1] 42.8% | [2] 44.2% | [3] 78.5% | [4] 84% | [5] 57.4% | [6] 28.4% | [7] 43.1% | [8] 78.7% | [9] 49.2%

COc1cccc(CC(C)=C(c2ccc(OCCN(C)C)cc2)c2ccc(OCCN(C)C)cc2)c1
inactive: [1] 70% | [2] 31.3%
active: [3] 1.04% | [4] 3.07% | [5] -64.9% | [6] -39.8% | [7] -21.7% | [8] -91% | [9] -70.5%

C=C1CCC2C3(C)COC(C)(C)OC3CCC2(C)C1C/C=C1/C(=O)OCC1Oc1ccccc1OC (stereo not given)
inactive: [1] 92.2% | [2] 79.7% | [3] 96.6% | [4] 105% | [5] 102% | [6] 17.5% | [7] 97.7% | [8] 99.9% | [9] 102%

COC(OC)c1ccccc1
inactive: [1] 105% | [2] 108% | [3] 103% | [4] 99.3% | [5] 117% | [7] 103% | [8] 95% | [9] 107%

O=c1cc(Cc2ccc([N+](=O)[O-])cc2)[nH]c(=O)[nH]1
inactive: [1] 99.2% | [2] 107% | [3] 112% | [4] 93.3% | [5] 109% | [10] 96.1% | [8] 98.9% | [9] 100%

COc1ccc(/C=N\NC(=O)CN2CCN(c3cc4c(cc3F)c(=O)c(C(=O)N/N=C/c3ccc(OC)c(OC)c3)cn4C3CC3)CC2)cc1OC
active: [1] -32% | [4] 9.47% | [5] 3.65% | [6] 7.49% | [9] 7.74%
inactive: [2] 52.1% | [3] 11.1% | [7] 48.6% | [8] 45.4%

CN(C[C@H]1Cc2c(cccc2N2CCN(c3ncccn3)CC2)CN1)[C@H]1CCCc2cccnc21
inactive: [1] 45.5% | [2] 39.4% | [3] 50.3% | [4] 17.2% | [5] 20.7% | [6] 52.6% | [7] 25.7% | [8] 39.5% | [9] 10.2%

Cc1nn(-c2ccc(Cl)cc2)c2ncnc(N/N=C/c3cccc([N+](=O)[O-])c3)c12
inactive: [1] 94.3% | [2] 104% | [3] 96.4% | [4] 107% | [5] 77.8% | [6] 103% | [7] 104% | [8] 96.4% | [9] 95.3%

C=COC(=O)CCCCCCCCC
inactive: [1] 108% | [2] 107% | [3] 102% | [4] 120% | [5] 106% | [6] 85.9% | [7] 108% | [8] 102% | [9] 111%

CN(C)CCN1C(=O)c2ccc3c4c(ccc(c24)C1=O)C(=O)N(CCN=C=S)C3=O
active: [1] -61.7% | [2] -94.7% | [3] -94.1% | [4] -96.3% | [5] -43.5% | [6] -93.8% | [7] -52.8% | [8] -81.3% | [9] -87.9%

Brc1cccc(-c2cc(-c3ccc4c(c3)OCCCO4)[nH]n2)c1
active: [6] 2.15% [25 µM]
inactive: [1] 66.2% [25 µM] | [3] 68% [25 µM] | [4] 53% [25 µM] | [5] 16% [25 µM] | [10] 56.8% [25 µM] | [7] 44.4% [25 µM] | [8] 85.2% [25 µM] | [9] 36.3% [25 µM]

CCOC(=O)c1ccc2c(c1)c1c(C)c3cccnc3c(C)c1n2C
inactive: [1] 56.7% | [3] 56.9% | [4] 72.7% | [5] 22.5% | [10] 67.9% | [6] 49.1% | [7] 67.7% | [8] 51.3% | [9] 50.3%

O=C(Nc1ccc2c(c1)OCO2)C(=O)c1c[nH]c2cc(F)ccc12
inactive: [1] 79.6% | [3] 65.3% | [4] 54.4% | [5] 41.3% | [10] 42.2% | [6] 61.2% | [7] 48.9% | [8] 57.7% | [9] 83.1%

c1ccc(-c2cn(-c3ccccc3)c(-c3ccccc3)n2)cc1
inactive: [1] 77.6% | [3] 104% | [4] 82% | [5] 89.5% | [6] 73.9% | [7] 48% | [8] 71.5% | [9] 95.2%

O=C(CN1CCN(c2cc3c(cc2F)c(=O)c(C(=O)N/N=C/c2ccccc2O)cn3C2CC2)CC1)N/N=C\c1ccccc1O
inactive: [1] 28.2% | [3] 25.4% | [4] 24.5% | [6] 22.6% | [7] 17.8% | [9] 17.4%
active: [5] 0.87% | [8] 7.83%

CCC(=O)Oc1ccc(/C(=C(/C)Cc2cccc(OC)c2)c2ccc(OCCN(C)C)cc2)cc1
inactive: [1] 94.2% | [3] 94.5% | [4] 108% | [5] 90.1% | [10] 67.2% | [6] 87.6% | [8] 79.7% | [9] 102%

O=c1[nH]c(Nc2ccc(S(=O)(=O)O)cc2)nc2nc(Nc3ccc(NC(=S)Nc4ccccc4)cc3)nc(-c3ccc(O)cc3O)c12
inactive: [1] 102% | [3] 125% | [4] 109% | [5] 105% | [10] 102% | [6] 91.9% | [7] 110% | [8] 104% | [9] 119%

Cn1c2ccc(Br)cc2c2c3c(c4c5ccccc5[nH]c4c21)C(=O)N(O)C3=O
active: [1] -42.6% | [3] -68% | [4] -67.8% | [5] -14.8% | [10] -77.3% | [6] -67% | [7] -13.8% | [8] -93.8% | [9] -84.4%

COC(=O)c1cccc2c1N(C)c1c(cccc1C(=O)OC)CC2
inactive: [1] 104% | [3] 111% | [4] 107% | [5] 117% | [10] 96.4% | [6] 96.1% | [7] 112% | [8] 108% | [9] 102%

CCOC(=O)c1c(/N=C2\SC(=O)/C(=C\C(=O)OC)N2NC)sc2c1CCN(C(=O)OCC)C2
inactive: [1] 96.4% | [3] 97.8% | [4] 99.2% | [5] 101% | [10] 90.6% | [6] 94.7% | [7] 98.8% | [9] 109%

COc1ccccc1CNCCCN1C(=O)c2ccc3c4c(ccc(c24)C1=O)C(=O)N(CCCNCCCCNCCCN)C3=O
active: [1] 1.96% | [3] -4.96% | [4] -55.2% | [5] -30.2% | [10] 5.16% | [6] -41.7% | [7] -48.2% | [8] 3.83% | [9] -78.9%

CCOC(=O)CN1/C(=N/c2sc3c(c2C(=O)OCC)CCN(C(=O)OCC)C3)SC(=O)/C1=C\C(=O)OC
inactive: [1] 95.8% | [3] 98.4% | [4] 92.4% | [5] 99.9% | [10] 74.5% | [6] 76.4% | [7] 90.4% | [9] 101%

COc1ccc(C2NN=C3c4ccccc4CCC32)cc1 (stereo not given)
inactive: [1] 67.7% | [3] 104% | [4] 67.3% | [5] 56.3% | [10] 67.5% | [6] 47.2% | [7] 68.1% | [8] 91.3% | [9] 78.4%

CC(C)(C)n1cc(-c2ccnc(NCCNS(=O)(=O)c3ccc(F)cc3)c2)c(-c2cccc(O)c2)n1
inactive: [1] 58.2% | [3] 72.3% | [4] 78.9% | [5] 29.8% | [10] 58.3% | [6] 50.4% | [8] 26%
active: [9] -2.98%
